Many of the other results were omitted from the sample, so the strongest signals are more common in it than they were.
Experiments:
Assay in all cases: glycan array binding signal (z-score within array); higher = stronger binding
Conditions in all cases: glycan notation: IUPAC condensed, linker removed
[1] = biological target: Gal(b1-4)GlcNAc(b1-6)Gal(b1-4)GlcNAc
Method in brief: (§1)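 The binding signal is a Z-score computed within each array. Data were drawn from 3228 arrays in the Consortium for Functional Glycomics database, restricted to those with a known protein sequence. Scores were averaged over arrays of the same protein sequence at different concentrations or buffers, and over linkers, and negative values can be taken as non-binding.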

[2] = biological target: GalNAc(b1-4)GlcNAc(b1-3)GalNAc(b1-4)GlcNAc
Method in brief: as §1

[3] = biological target: GalNAc(b1-6)GalNAc
Method in brief: as §1

[4] = biological target: GalNAc4S6S(b1-4)GlcNAc
Method in brief: as §1

[5] = biological target: GlcA3S(b1-3)Gal(b1-4)GlcNAc(b1-2)Man
Method in brief: as §1

[6] = biological target: GlcNAc(b1-2)[GlcNAc(b1-4)]Man(a1-3)[GlcNAc(b1-4)][GlcNAc(b1-2)Man(a1-6)]Man(b1-4)GlcNAc(b1-4)GlcNAc
Method in brief: as §1

[7] = biological target: GlcNAc(b1-2)[GlcNAc(b1-6)]Man(a1-6)[GlcNAc(b1-2)Man(a1-3)]Man(b1-4)GlcNAc(b1-4)[Fuc(a1-6)]GlcNAc
Method in brief: as §1

[8] = biological target: GlcNAc(b1-2)[GlcNAc(b1-6)]Man(a1-6)[GlcNAc(b1-4)][GlcNAc(b1-2)Man(a1-3)]Man(b1-4)GlcNAc(b1-4)GlcNAc
Method in brief: as §1

[9] = biological target: GlcNAc(b1-3)Gal(b1-3)GalNAc
Method in brief: as §1

[10] = biological target: GlcNAc(b1-3)Gal(b1-4)GlcNAc(b1-3)Gal(b1-4)GlcNAc(b1-2)Man(a1-3)[GlcNAc(b1-3)Gal(b1-4)GlcNAc(b1-3)Gal(b1-4)GlcNAc(b1-2)Man(a1-6)]Man(b1-4)GlcNAc(b1-4)GlcNAc
Method in brief: as §1

[11] = biological target: GlcNAc(b1-3)Gal(b1-4)GlcNAc(b1-3)Gal(b1-4)GlcNAc(b1-3)Gal(b1-4)GlcNAc(b1-2)[GlcNAc(b1-3)Gal(b1-4)GlcNAc(b1-3)Gal(b1-4)GlcNAc(b1-3)Gal(b1-4)GlcNAc(b1-6)]Man(a1-6)[GlcNAc(b1-3)Gal(b1-4)GlcNAc(b1-3)Gal(b1-4)GlcNAc(b1-3)Gal(b1-4)GlcNAc(b1-2)Man(a1-3)]Man(b1-4)GlcNAc(b1-4)[Fuc(a1-6)]GlcNAc
Method in brief: as §1

[12] = biological target: GlcNAc(b1-4)Gal(b1-4)GlcNAc
Method in brief: as §1

[13] = biological target: Kdn(a2-3)Gal(b1-3)GalNAc
Method in brief: as §1

[14] = biological target: Kdn(a2-3)Gal(b1-4)[Fuc(a1-3)]GlcNAc
Method in brief: as §1

[15] = biological target: Man(a1-2)Man(a1-2)Man(a1-3)Man
Method in brief: as §1

[16] = biological target: MurNAc(b1-4)GlcNAc
Method in brief: as §1

[17] = biological target: Neu5Ac(a2-3)Gal(b1-3)GlcNAc(b1-6)GalNAc
Method in brief: as §1

[18] = biological target: Neu5Ac(a2-3)Gal(b1-3)]Neu5Ac(a2-3)Gal(b1-4)]GlcNAc
Method in brief: as §1

[19] = biological target: Neu5Ac(a2-3)Gal(b1-4)GlcNAc
Method in brief: as §1

[20] = biological target: Neu5Ac(a2-3)Gal(b1-4)GlcNAc(b1-2)Man(a1-3)[GlcNAc(b1-4)][Neu5Ac(a2-3)Gal(b1-4)GlcNAc(b1-2)Man(a1-6)]Man(b1-4)GlcNAc(b1-4)GlcNAc
Method in brief: as §1

[21] = biological target: Neu5Ac(a2-3)Gal(b1-4)GlcNAc(b1-3)Gal
Method in brief: as §1

[22] = biological target: Neu5Ac(a2-3)Gal(b1-4)GlcNAc(b1-3)Gal(b1-4)GlcNAc(b1-3)Gal(b1-4)GlcNAc(b1-2)Man(a1-3)[Neu5Ac(a2-3)Gal(b1-4)GlcNAc(b1-3)Gal(b1-4)GlcNAc(b1-3)Gal(b1-4)GlcNAc(b1-2)Man(a1-6)]GalNAc
Method in brief: as §1

[23] = biological target: Neu5Ac(a2-3)Gal(b1-4)GlcNAc(b1-3)Gal(b1-4)GlcNAc(b1-3)[Neu5Ac(a2-3)Gal(b1-4)GlcNAc(b1-3)Gal(b1-4)GlcNAc(b1-6)]GalNAc
Method in brief: as §1

[24] = biological target: Neu5Ac(a2-3)Gal(b1-4)[Fuc(a1-3)]GlcNAc(b1-2)Man
Method in brief: as §1

[25] = biological target: Neu5Ac(a2-3)Gal(b1-4)[Fuc(a1-3)]GlcNAc(b1-3)Gal
Method in brief: as §1

[26] = biological target: Neu5Ac(a2-3)Gal(b1-4)[Fuc(a1-3)]GlcNAc(b1-3)Gal(b1-4)[Fuc(a1-3)]GlcNAc(b1-3)Gal(b1-4)[Fuc(a1-3)]GlcNAc
Method in brief: as §1

[27] = biological target: Neu5Ac(a2-3)Gal(b1-4)[Fuc(a1-3)]GlcNAc(b1-6)[Gal(b1-3)]GalNAc
Method in brief: as §1

[28] = biological target: Neu5Ac(a2-3)[GalNAc(b1-4)]Gal(b1-4)GlcNAc
Method in brief: as §1

[29] = biological target: Neu5Ac(a2-6)Gal(b1-4)Glc
Method in brief: as §1

[30] = biological target: Neu5Ac(a2-8)Neu5Ac(a2-3)Gal(b1-4)Glc
Method in brief: as §1

[31] = biological target: Neu5Ac(a2-8)Neu5Ac(a2-3)Gal(b1-4)GlcNAc
Method in brief: as §1

[32] = biological target: Neu5Ac(a2-8)Neu5Ac(a2-8)Neu5Ac(a2-8)Neu5Ac(a2-3)[GalNAc(b1-4)]Gal(b1-4)Glc
Method in brief: as §1

B1: Awp1 (Candida glabrata) (protein)
chain: MSLITIFAFLIKATLVLSLDILTPTTLTGDQTFNEDVSVVSSLTLNDGSQYLFNNLLQIAPSSASVTANALAAVSVFTFSLPPSSSLSNSGTLIISNSNTGPSTEQHIVITPNVMANTGTITLSLAHTNTDSSSTLIIDPVTFYNTGTINYESIGSETNDPSLTGNILSIGSSGRTLQNLGTINLNAANSYYLLGTITENSGSINVQKGFLYVNALDFIGNTINLSTTTALAFISPVSQVVRVRGVFFGNIIASVGSSGTFSYNTQTGILTVTTNGVYSYDIGCGYNPALMSGQQETLSFQGNPYDTFLVLVNQPIPSDLTCAAVSSSITPSSSVEPSSSVVPSSSVEPSSSVEPSSSVEPSSSVEPSSSVEPSSSVEPSSSVEPSSSVEPSSSVEPSSSVEPSSSVEPSSSVEPSSSVEPSSSVEPSSSVEPSSSVEPSSSVEPSSSVEPSSSVEPSSLIVPSSSVEPSSSVLPSSSVVPSSSVEPSTPPIPSSSVEPSSSVVPSSPAVPSSSVEPSTPPIPSSSVVSASVFDTSSTLPSSPSVPPSSVSPSTISTPSSSAAPSSFCPTCVSSGTPPAPSSSAIVPTSSAGGGNGGDNREPGAAGQPGAAGQPGAAGQPGAAGQPGAAGQPGAAGQPGAAGQPGAAGQPGAAGQPGAAGQPGAGFGVGSEQPTPGAGAGSGSADGNQSGTGSGTGNGQQGSGQAGSGQAGSGQEGSGQAGSGQAGSGQAGSGQAGSGQAGLDNTASGQSEGGQASAMDGDQSGRDGQSNSGSLLQPNAQQGTGSGTGSDIGADQASGESPGQIGDAQPGSGTDQSSGRHSLAAEARTSQSHSLAADARTRSTTRQTSVIAPDTAPGTASGTAPGTAPGTAVVTTFHGCGTVNHKGMINILLALALLVLL
With B1 the “glycan array binding signal (z-score)” value [1] was -0.366, the “glycan array binding signal (z-score)” value [2] was 1.95 and the “glycan array binding signal (z-score)” value [3] was 2.29. For the same binder, the “glycan array binding signal (z-score)” value [4] was 1.51, the “glycan array binding signal (z-score)” value [5] was 0.488 and the “glycan array binding signal (z-score)” value [6] was 0.047. For the same binder, the “glycan array binding signal (z-score)” value [7] was -0.571, the “glycan array binding signal (z-score)” value [8] was -1 and the “glycan array binding signal (z-score)” value [9] was 2.02. For the same binder, the “glycan array binding signal (z-score)” value [10] was -0.505, the “glycan array binding signal (z-score)” value [11] was 2.24 and the “glycan array binding signal (z-score)” value [12] was 1.07. The “glycan array binding signal (z-score)” value [13] was -1.24, the “glycan array binding signal (z-score)” value [14] was -0.924 and the “glycan array binding signal (z-score)” value [15] was -0.346. The “glycan array binding signal (z-score)” value [16] was -1.87, the “glycan array binding signal (z-score)” value [17] was 0.214 and the “glycan array binding signal (z-score)” value [18] was 0.442. For the same binder, the “glycan array binding signal (z-score)” value [19] was 0.13, the “glycan array binding signal (z-score)” value [20] was 0.483 and the “glycan array binding signal (z-score)” value [21] was 0.691. The “glycan array binding signal (z-score)” value [22] was 1.61, the “glycan array binding signal (z-score)” value [23] was -0.297 and the “glycan array binding signal (z-score)” value [24] was -0.217. For the same binder, the “glycan array binding signal (z-score)” value [25] was 0.412, the “glycan array binding signal (z-score)” value [26] was -0.603 and the “glycan array binding signal (z-score)” value [27] was -0.493. The “glycan array binding signal (z-score)” value [28] was -0.217, the “glycan array binding signal (z-score)” value [29] was -1.39 and the “glycan array binding signal (z-score)” value [30] was 0.225. For the same binder, the “glycan array binding signal (z-score)” value [31] was -0.772 and the “glycan array binding signal (z-score)” value [32] was -1.71.
